# Rows were chosen to be rich in hits. Some 1.3% of all compounds tested hit in one or more screens of this group.
# LANA DNA inh = blocks KSHV LANA C-terminal domain binding to DNA; inhibition, % at 9 µM; MBP-C-LANA/FAM-LBS DNA binding, fluorescence polarization; 340,000 tested, 0.078% active;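 active means highest replicate inhibition at or above 60% at 9 µM, even if other replicates fall short; inactive means all replicates below 60% inhibition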;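 further: 0% = neutral control wells and 100% = 4 µM acridine orange control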
# MCL1 BIM primary = inhibitors of human MCL1 binding to BIM-BH3 peptide; 320,000 tested, 0.68% active; GST-MCL1 / FITC-Bim-BH3 fluorescence polarization; Q07820; AID 2057; inhibition, % at 10.9 µM;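 active means inhibition above the mean inhibition of all tested compounds plus 3 SD, set per campaign, cut at about 40% in these data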;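 further: 0% = DMSO wells and 100% = unlabeled Bim-BH3 peptide control; higher means more loss of mP so more displacement of Bim peptide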
# E coli Lon inh = inhibitors of E. coli Lon protease; P0A9M0; 360,000 tested, 0.42% active; AID 602123; purified E. coli Lon protease, fluorescence polarization; inhibition, % at 7.94 µM; in the data active means inhibition above about 13%, passing the limit was not always enough;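 further: 0% = enzyme with probe and DMSO and 100% = no enzyme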
# Bcl-xL primary = blocks human Bcl-xL binding to Bim BH3 peptide | GST-Bcl-xL / FITC-Bim BH3 peptide fluorescence polarization | inhibition, % at 10.9 µM | 320,000 tested, 0.7% active | Q07817;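 active means inhibition above the mean of all tested compounds plus 3 SD, cutoff set per campaign, cut at about 30% in these data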;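 further: 0% = DMSO wells and 100% = unlabeled Bim-BH3 peptide competitor; inhibitors lower millipolarization by displacing the labeled peptide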
# GLD-1 RNA inh = GLD-1-TGE RNA interaction inhibition (C. elegans); purified GLD-1 + fluorescein TGE RNA, fluorescence polarization; inhibition, % at 5.96 µM; 320,000 tested, 0.44% active; AID 2280;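 active means percent inhibition above a per-plate cutoff, the plate mean of test compounds plus 3 SD, cut at about 30% in these data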;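 further: 0% = DMSO wells with GLD-1 and probe and 100% = wells lacking GLD-1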
# Keap1 Nrf2 FP = inhibitors of human Keap1-Nrf2 protein-protein interaction | AID 504523 | 340,000 tested, 0.15% active | inhibition, % at 9.4 µM | Q14145 | Keap1 Kelch-Nrf2 peptide fluorescence polarization, 1536-well; in the data active means inhibition above about 12%; inconclusive means no clear call, values can overlap the other calls; inactive means below about 7.3%;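 further: human Keap1 Kelch domain with fluorescein labeled Nrf2 9mer peptide probe; 0% = neutral control wells and 100% = peptide positive control; higher means more block of Keap1 binding to Nrf2 peptide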
# Target sequence (Q14145 whole entry, looked up, the tested form may be a part): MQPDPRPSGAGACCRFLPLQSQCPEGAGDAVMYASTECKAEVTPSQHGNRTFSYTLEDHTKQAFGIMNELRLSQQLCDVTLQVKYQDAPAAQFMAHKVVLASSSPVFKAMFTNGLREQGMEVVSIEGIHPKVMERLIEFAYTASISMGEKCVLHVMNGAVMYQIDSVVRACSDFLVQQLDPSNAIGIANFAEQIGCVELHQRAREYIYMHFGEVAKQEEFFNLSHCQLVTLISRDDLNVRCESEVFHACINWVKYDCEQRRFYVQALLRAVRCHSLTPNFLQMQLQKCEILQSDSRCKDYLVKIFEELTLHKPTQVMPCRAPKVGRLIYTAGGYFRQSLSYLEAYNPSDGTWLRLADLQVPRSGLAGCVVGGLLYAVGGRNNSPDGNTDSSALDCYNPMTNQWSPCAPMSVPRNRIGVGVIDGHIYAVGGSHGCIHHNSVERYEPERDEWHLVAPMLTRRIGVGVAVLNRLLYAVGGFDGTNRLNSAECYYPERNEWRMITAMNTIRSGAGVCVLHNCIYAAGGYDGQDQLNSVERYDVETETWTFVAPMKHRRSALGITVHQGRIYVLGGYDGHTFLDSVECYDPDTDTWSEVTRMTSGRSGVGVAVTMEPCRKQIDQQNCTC
# E coli Lon conf = confirmation of E. coli Lon protease inhibitors; 1,400 tested, 31% active; purified E. coli Lon, fluorescence polarization; AID 602230; shares compounds with E coli Lon inh; inhibition, % at 7.94 µM; in the data active means inhibition above about 16%;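 further: 0% = enzyme with probe and DMSO and 100% = no enzyme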
# * hit, by the source's call; ? = inconclusive; · = not tested or not shown; + = active, no number.
SMILES,LANA DNA inh,MCL1 BIM primary,E coli Lon inh,Bcl-xL primary,GLD-1 RNA inh,Keap1 Nrf2 FP,E coli Lon conf
CCN1CCN(c2nc3ccccn3c(=O)c2C=O)CC1,2.1,30.0,20.2*,30.8*,11.0,-3.8,-2.6
CN(C(=O)CSc1nc2ccccc2n1C)C1CCS(=O)(=O)C1 (stereo unspecified),-2.5,-5.3,8.6,-6.7,-2.6,-4.7,·
CN1C(=O)c2ccc(NC(=O)CCS(=O)(=O)c3ccccc3)cc2C1=O,-0.6,2.9,-2.5,-1.0,6.4,-2.2,·
COc1ccc(C(C)=O)c2c(O)cccc12,0.4,-8.9,1.2,0.3,7.3,-2.2,·
Cc1ccc2nc(N3CCN(C)CC3)c(C=O)c(=O)n2c1,3.6,37.7,63.6*,34.4*,16.0,-8.5,-0.5
Cc1ncc([N+](=O)[O-])n1CC(=O)Nc1ccc(F)c(Cl)c1,0.6,11.3,-5.5,2.1,-6.7,-3.3,·
C[C@@H]1CN([C@H](C)CO)C(=O)c2c(c3ccccc3n2C)-c2ccccc2CO[C@H]1CN(C)Cc1ccccc1,·,·,16.6*,·,·,·,-8.0
CC(=O)N(C(C)=O)N1C(=O)c2cccc3c(N4CCOCC4)ccc(c23)C1=O,15.2,27.7,39.2*,42.8*,33.4*,-2.8,21.0*
Nc1[nH]n(-c2c(Cl)cc(Cl)cc2Cl)c(=O)c1N=Nc1ccc(S(=O)(=O)Nc2ncccn2)cc1,-2.7,·,21.4*,·,3.0,-2.0,9.3
Cc1cc(C)c(C)c(S(=O)(=O)Nc2ccccc2C(=O)NN2CCOCC2)c1C,-1.6,·,-7.7,·,-1.1,1.8,·
CCN1CC=C2C(C#N)=C(N)C(C#N)(C#N)C(c3cc(Cl)ccc3Cl)C2C1 (stereo unspecified),28.6,149.7*,27.5*,122.4*,103.6*,?,-4.2
COc1ccc(O)c(C(=O)c2cnn(-c3ccccn3)c2)c1,0.3,-7.8,84.2*,0.2,-6.2,5.2,-12.5
Cc1cc(Cl)ccc1NC(=S)NCc1ccccc1,0.8,7.8,-8.5,0.1,1.6,2.7,·
CC(=O)N1N=C(N)SC1c1ccc(Cl)c(Cl)c1 (stereo unspecified),·,·,2.0,·,·,·,·
COc1ccc(C(=O)O)cc1S(=O)(=O)N(CCc1ccccc1)Cc1ccccc1,-0.4,7.2,0.1,4.9,-9.1,-6.0,·
COc1ccc(C2C(C(=O)O)c3ccccc3C(=O)N2C)cc1Br (stereo unspecified),-1.6,5.5,19.4*,8.3,6.4,-4.7,-457.6
NS(=O)(=O)c1ccc(CCNC(=O)COc2ccc3c4c(c(=O)oc3c2)CCC4)cc1,0.3,2.4,17.7*,2.6,4.2,-1.3,-39.8
O=C(c1ccccc1)c1ccc(C(=O)N2CCN(c3ccccc3Cl)CC2)cc1,-3.0,6.1,18.1*,3.7,3.8,5.8,4.9
OCc1ccccc1-c1cccc2nccn12,·,·,69.6*,·,·,·,4.9
ON(CCc1ccccn1)CCc1ccccn1,9.9,·,37.6*,·,·,7.9,25.1*
O=C(O)c1ccc(Nc2ccc([N+](=O)[O-])c3nonc23)cc1,-2.4,·,5.9,·,·,-4.3,·
CCOc1ccc(C(C(=O)NC2CCCCC2)N(C(=O)c2csnn2)C2CC2)cc1 (stereo unspecified),-1.3,-9.4,24.1*,-0.2,2.2,-3.3,6.7
O=C1ON=C(c2ccccc2)/C1=C/c1cccnc1,0.2,·,17.4*,·,·,-3.5,3.3
Cc1cc(C)c(Cn2c(=O)n(CCCC(=O)NCc3ccco3)c(=O)c3ccccc32)c(C)c1,5.6,-12.3,17.9*,-1.4,-1.3,-6.8,-7.1
O=C(Cc1ccc(Br)cc1)N1CCN(c2ccccc2O)CC1,-0.1,-2.7,24.4*,3.2,8.0,-2.7,2.9
COc1ccccc1C(=O)NCc1nnc(SCC(=O)Nc2nccs2)n1C,0.1,-0.9,3.8,-3.5,-5.9,0.5,·
CC(C)CN(C(=O)Cn1c(Cl)nc2c1c(=O)n(C)c(=O)n2C)C1CCS(=O)(=O)C1 (stereo unspecified),0.3,-1.4,16.4*,3.5,3.7,-0.7,0.1

# Source: PubChem (several laboratories)
